The source of these data is PubChem BioAssay.

Activity calls are given as the source filed them.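 Rule for the calls, unless noted: active = NADPH fluorescence slope more negative than the mean of all samples by about 3 SD, 99.7% confidence; inactive = the rest.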

Experiment [1] is described as follows: inhibitors of TNFa-induced NFkB p65 translocation, primary screen, imaging, HUVEC, MLSMR starter and 10KST1 sets (AID 438;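 active = inhibition above 20% together with a positive visual image hit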;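 note: compound added about 3h40 before a 20 min TNFalpha stimulation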;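 for inhibition: signal is the nuclear over cytoplasmic p65 intensity ratio per well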). Particulars: HUVEC TNFa-induced p65 nuclear translocation; cell count: measured here: nuclei count (cytotoxicity indicator), at 2.08 µM; inhibition: at 2 µM, stronger effect = higher value, 0% TNFa-plus-vehicle, 100% no-TNFa wells.
The nature of experiment [2]: inhibitors of mutant huntingtin aggregation, primary screen, imaging, exon1htt(103Q)mCFP cells, high-content imaging (AID 483;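 active = visual image review flags a hit and inhibition of aggregation exceeds 20%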;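 note: compound exposure lasted 3 days before fixation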;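 for nuclei count: percent of the per-plate median nuclei count of sample wells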). Particulars: exon1htt(103Q)mCFP cell line, aggregate imaging, at 2 µM; inhibition of aggregation: stronger effect = higher value; nuclei count: measured here: cell count, toxicity.
The nature of experiment [3]: inhibitors of E-selectin induction by TNFa, primary screen, imaging, HUVEC, immunofluorescence, MLSMR starter and 10KST1 sets (AID 487;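 active = visually confirmed hit in the image check and inhibition above 20%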;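 for inhibition: signal is fraction of cell area covered by stained E-selectin grains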;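 for nuclei count: 100% = median nuclei count of all wells on the same plate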). Conditions: HUVEC TNFalpha-induced E-selectin immunofluorescence imaging, at 2 µM; inhibition: stronger effect = higher value; nuclei count: measured here: cell number, toxicity.
Experiment [4] concerns the target Voltage-gated potassium channel subunit beta-2 (Rattus norvegicus) (UniProt P62483). Put plainly: KvBeta enzyme negative modulators, primary screen, biochemical, NADPH fluorescence (AID 622;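 active = fluorescence slope higher than the sample average by over 3 SD, cut at about -0.22 in these data, passing the limit was not always enough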;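 note: slope of raw intensity against log time taken from 70 to 1610 s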). Particulars: recombinant KvBeta, 4-cyanobenzaldehyde reduction, at 10 µM, stronger effect = higher value.
The target is the same in experiment [5]. Put plainly: KvBeta positive modulators, primary screen, biochemical, NADPH fluorescence (AID 623).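 Note: fluorescence intensity change per second fitted from 20 to 320 s.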 Conditions: Recombinant KvBeta, NADPH fluorescence decrease slope, 10 min; at 10 µM; stronger effect = lower value.
The target in experiment [6] is Alpha-2C adrenergic receptor (Homo sapiens) (UniProt P18825). Put plainly: modulators of alpha2C/GIRK thallium flux, primary screen, cell-based, HEK293 alpha2C/GIRK1/2 (AID 624;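 active = fluorescence slope after compound addition differing from the mean of all screened samples at 99.7% confidence, in either direction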;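 note: slope of fluorescence ratio to pre-addition baseline per second over 15 to 24 s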). Conditions: thallium flux BTC fluorescence, at 10 µM, actives lie on both sides.
Sequence of Alpha-2C adrenergic receptor (Homo sapiens) (P18825 whole entry, looked up): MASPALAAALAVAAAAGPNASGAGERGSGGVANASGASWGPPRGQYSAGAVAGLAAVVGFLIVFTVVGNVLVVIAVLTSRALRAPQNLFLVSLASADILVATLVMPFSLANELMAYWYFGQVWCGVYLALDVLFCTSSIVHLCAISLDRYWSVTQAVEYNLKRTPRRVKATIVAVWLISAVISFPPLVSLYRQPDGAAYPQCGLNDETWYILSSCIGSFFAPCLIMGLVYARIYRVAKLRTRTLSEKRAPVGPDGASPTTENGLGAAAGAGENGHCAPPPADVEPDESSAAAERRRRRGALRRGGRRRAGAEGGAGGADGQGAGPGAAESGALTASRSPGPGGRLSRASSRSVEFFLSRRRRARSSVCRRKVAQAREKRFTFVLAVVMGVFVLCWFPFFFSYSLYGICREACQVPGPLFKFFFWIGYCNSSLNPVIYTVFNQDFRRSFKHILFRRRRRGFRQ
Experiment [7] can be described thus: inhibitors of Sendai virus-induced IRF3 signaling, primary screen, TLR/RLR signaling modifier project, cell-based, Sendai virus stimulus, luciferase, 10K MLSCN set (AID 602276;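 active = inhibition at or above 50% at 10 µM; inactive = inhibition below 50%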;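 note: firefly luciferase from ISG56 promoter only with Renilla not read in this screen; 0% = Sendai virus plus DMSO and 100% = medium plus DMSO without virus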). Particulars: HEK293 RL24 IRF3 luciferase reporter, at 10 µM, stronger effect = higher value. On the technique in general: In a reporter assay the amount or activity of a reporter protein is the signal.

A short description of experiment [8]: inhibitors of poly I:C-induced TLR3 signaling, primary screen, cell-based, poly I:C stimulus, luciferase, 10K MLSCN set (AID 602277;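 active = inhibition of the reporter signal at or above 50%; inactive = inhibition below 50%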). Particulars: HEK293-TLR3 RL24 IRF3 luciferase reporter, at 10 µM, stronger effect = higher value.

Sequence of Voltage-gated potassium channel subunit beta-2 (Rattus norvegicus) (P62483 whole entry, looked up): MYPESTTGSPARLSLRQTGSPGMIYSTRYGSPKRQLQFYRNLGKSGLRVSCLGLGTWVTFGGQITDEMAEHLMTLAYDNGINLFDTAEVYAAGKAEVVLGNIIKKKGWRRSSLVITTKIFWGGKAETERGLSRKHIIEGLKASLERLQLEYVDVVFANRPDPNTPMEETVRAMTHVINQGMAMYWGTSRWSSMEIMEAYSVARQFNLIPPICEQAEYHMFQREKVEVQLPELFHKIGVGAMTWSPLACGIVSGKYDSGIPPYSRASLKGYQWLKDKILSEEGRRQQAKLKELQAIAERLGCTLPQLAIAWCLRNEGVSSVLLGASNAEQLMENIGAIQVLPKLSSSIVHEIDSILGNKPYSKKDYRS

Consider `Cc1ccc2occ(CN3CCN(c4ccccc4)CC3)c(=O)c2c1`, for which the cell count in experiment [1] stood at 258. For the same compound, the inhibition was -0.8% (inactive) in experiment [1], -17% (inactive) in experiment [3], 15.8% (inactive) in experiment [7] and 18.1% (inactive) in experiment [8]. Also, the inhibition of aggregation in experiment [2] is 14.3% (inactive). Also, the nuclei count in experiment [2] was 81.9%; in experiment [3] it was 93.3%. The fluorescence slope in experiment [4] was -0.454 (inactive). For the same compound, the NADPH fluorescence slope in experiment [5] is -1.6e-05 (inactive). Further, the slope in experiment [6] was 0.00585 (inactive).

With `Cc1cc(NC(c2cccnc2)c2c(C)[nH]c3ccccc23)no1` (stereo not drawn), in experiment [1], the cell count was found to be 514. The inhibition was 2.5% (inactive) in experiment [1], -105% (inactive) in experiment [3], 17.8% (inactive) in experiment [7] and 28.6% (inactive) in experiment [8]. Also, the inhibition of aggregation in experiment [2] is 7.6% (inactive). For the same compound, the nuclei count was 112% in experiment [2] and 135% in experiment [3]. In addition, the fluorescence slope in experiment [4] was -0.596 (inactive). Besides, in experiment [5], the NADPH fluorescence slope was -4.4e-05 (inactive). For the same compound, the slope in experiment [6] is 0.00254 (inactive).

As for `CCOc1cccc(-c2nnc3n2N=C(c2cc(OC)ccc2OC)CS3)c1`, the cell count in experiment [1] is 404. The inhibition in experiment [1] is 15.8% (inactive); in experiment [3], -56.6% (inactive); in experiment [7], 19.6% (inactive); in experiment [8], 56.7% (active). In addition, the inhibition of aggregation in experiment [2] was -30.5% (inactive). Further, the nuclei count in experiment [2] turned out to be 10.2%; in experiment [3], 111%. Further, in experiment [4], the fluorescence slope was -0.376 (inactive). Also, in experiment [5], the NADPH fluorescence slope was -2.7e-06 (inactive). Also, the slope in experiment [6] was 0.00667 (inactive).

`COCCCNC(=O)CCCn1c(=O)c2ccccc2n(CC(=O)Nc2c(C)cccc2C)c1=O`: the cell count in experiment [1] came to 709. Moreover, the inhibition in experiment [1] is -4.7% (inactive); in experiment [3], -64% (inactive); in experiment [7] it was 8.62% (inactive); in experiment [8] it was 32.1% (inactive). The inhibition of aggregation in experiment [2] was -15.7% (inactive). Further, the nuclei count in experiment [2] came out at 105%; in experiment [3] it was 99.1%. The fluorescence slope in experiment [4] was -0.505 (inactive). Further, in experiment [5], the NADPH fluorescence slope was 2.2e-05 (inactive). Besides, the slope in experiment [6] is 0.00674 (inactive).

For `Cc1nc(SCc2ccc(Br)cc2)[nH]c(=O)c1C`, the cell count in experiment [1] is 755. Besides, the inhibition in experiment [1] is 0.8% (inactive); in experiment [3] it was -44.8% (inactive); in experiment [7], 3.06% (inactive); in experiment [8], 29.5% (inactive). The inhibition of aggregation in experiment [2] is -11.8% (inactive). For the same compound, the nuclei count in experiment [2] worked out at 76.4%; in experiment [3] it was 117%. Besides, the fluorescence slope in experiment [4] is -0.452 (inactive). In addition, the NADPH fluorescence slope in experiment [5] is -2.5e-05 (inactive). Further, the slope in experiment [6] is 0.00691 (inactive).

Turning to `CC1CCN(S(=O)(=O)c2ccc(Br)s2)CC1`, the cell count in experiment [1] is 437. In addition, the inhibition in experiment [1] is 13% (inactive); in experiment [3], -79.2% (inactive); in experiment [7], 8.6% (inactive); in experiment [8], 20.9% (inactive). Besides, the inhibition of aggregation in experiment [2] is -1.9% (inactive). Also, the nuclei count in experiment [2] amounted to 102%; in experiment [3], 108%. Also, the fluorescence slope in experiment [4] is -0.489 (inactive). Besides, the NADPH fluorescence slope in experiment [5] was 2.6e-05 (inactive). Further, the slope in experiment [6] was 0.00656 (inactive).

As for `c1ccc2c(c1)nc(-c1ccncc1)n1nnnc21`, the cell count in experiment [1] amounted to 517. Also, the inhibition in experiment [1] was -8.5% (inactive); in experiment [3], -111% (inactive); in experiment [7] it was 7.9% (inactive); in experiment [8], 0.706% (inactive). For the same compound, in experiment [2], the inhibition of aggregation is 8.6% (inactive). The nuclei count stood at 104% in experiment [2] and 179% in experiment [3]. The fluorescence slope in experiment [4] was -0.359 (inactive). Further, the NADPH fluorescence slope in experiment [5] is -1.7e-05 (inactive). The slope in experiment [6] is 0.00824 (inactive).

Take `Cc1nnc(SCCn2c(N3CCC(Cc4ccccc4)CC3)nc3c2c(=O)[nH]c(=O)n3C)s1`: the cell count in experiment [1] is 432. The inhibition is -1.1% (inactive) in experiment [1], -2.5% (inactive) in experiment [3], 1.88% (inactive) in experiment [7] and 20.9% (inactive) in experiment [8]. Further, the inhibition of aggregation in experiment [2] was -91.9% (inactive). Moreover, the nuclei count in experiment [2] turned out to be 79.6%; in experiment [3], 104%. Moreover, the fluorescence slope in experiment [4] was -0.54 (inactive). For the same compound, the NADPH fluorescence slope in experiment [5] is 3.5e-06 (inactive). In addition, in experiment [6], the slope was 0.00468 (inactive).

As usually defined, the inhibition is the change of the read-out against control, counted positive when it falls.
